Screening results: PubChem BioAssay, several laboratories
PLK1 inh = human PLK1 kinase inhibitors, primary screen, biochemical, TR-FRET. 97,000 compounds, 0.53% hits. Serine/threonine-protein kinase PLK1 (Homo sapiens), P53350. inhibition, % at 10 µM. recombinant PLK1 kinase, TR-FRET peptide phosphorylation. AID 619, 2007;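 active means inhibition of 50% or more in the single-concentration screen; inactive means inhibition below 50%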
CYP2C19 inhib = blockers of cytochrome P450 2C19 activity – biochemical, luminescence, ADME assay, primary screen; P33261; CYP2C19 Supersomes, luciferin-H EGE luminescence, 30 min; inhibition, % at 5 µM; 96,000 compounds, 21% hits;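 active means CYP2C19 inhibition above a set limit at 5 µM in the primary screen, cut at about 50% in these data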
CYP2C19 activ = human CYP2C19 activators, primary screen, biochemical, luminescence | Cytochrome P450 2C19 (Homo sapiens), P33261 | recombinant CYP2C19, luciferin-H EGE luminescence; stronger effect = higher value; 0 = fully inhibited enzyme, 1 = untreated enzyme | activation factor at 5 µM | 96,000 tested, under 10 active | AID 1025, 2008;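 active means activation factor of at least 2 at 5 µM in the primary screen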
CYP2C9 activ = human CYP2C9 activators, primary screen, biochemical, luminescence | Cytochrome P450 2C9 (Homo sapiens), P11712 | recombinant CYP2C9, luciferin-H conversion; stronger effect = higher value; factor 1 = untreated enzyme, 0 = blocked | activation factor at 5 µM | 96,000 compounds, 1.4% hits | AID 1024, 2008;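 active means activation factor of 2 or more for CYP2C9 at a 5 µM dose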
CYP2C9 inhib = blockers of cytochrome P450 2C9 activity – biochemical, luminescence, ADME assay, primary screen; P11712; CYP2C9 Supersomes, luciferin-H conversion; inhibition, % at 5 µM; 96,000 compounds, 20% hits; AID 777, 2007;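 active means blocking of liver enzyme CYP2C9 beyond about 50% at 5 µM, limit read from the data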
Plk1 PBD FP = Plk1 polo box domain binding inhibitors, primary screen, biochemical, fluorescence polarization; Serine/threonine-protein kinase PLK1 (Homo sapiens), P53350; Plk1 PBD phosphopeptide binding; inhibition, %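 (tested at about 20 µM)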; 97,000 compounds, 0.13% hits; in the data active means inhibition above about 34%, passing the limit was not always enough
Hits are given with their value; 0 = inactive; - = no result shown. Only some compounds are listed: those with a hit (about 28% of all), similar ones and a draw of the others.

SMILES	PLK1 inh	CYP2C19 inhib	CYP2C19 activ	CYP2C9 activ	CYP2C9 inhib	Plk1 PBD FP
CCOC(=O)c1ccccc1NC(=O)N1CCn2c(C)ccc2C1CC (configuration not stated)	0	0	0	0	0	0
Cc1ccc2nc(SCCCCOc3ccccc3)[nH]c2c1	0	63	0	0	72	0
COc1ccc(-n2c3c(cc(C(=O)Nc4ccc(C)cc4)c2=O)C(=O)CCC3)cc1	0	-	-	-	-	0
O=C(Nc1ccc(N2CCN(C(=O)c3ccc(Cl)cc3)CC2)cc1)c1ccc(Br)o1	0	0	0	0	57	0
CC(C)(C)c1ccc(S(=O)(=O)CC(O)CSc2nc3c(cc2C#N)CCCC3)cc1 (configuration not stated)	0	0	0	0	78	0
CCOc1ccc2nc(NC(NC(=O)CC)(C(=O)OC)C(F)(F)F)sc2c1 (configuration not stated)	-	70.2	0	0	0	-
Cc1ccc(Cn2cccc(NC(=O)c3ccco3)c2=O)cc1	0	72	0	0	60	0
COCCn1c(C)cc(C(=O)CSc2nnc(C)s2)c1C	-	0	0	0	0	-
Cc1cc(C)c(C(N)=O)c(SCC(=O)c2ccc(Cl)cc2)n1	0	0	0	0	0	0
CCOc1ccc(C(=O)Nc2ccc3c(c2)OCO3)cc1OCC	0	0	0	0	0	0
Cc1ccc(C2c3c(oc4ccccc4c3=O)C(=O)N2c2nnc(C)s2)o1 (configuration not stated)	0	-	-	-	-	0
CN1C(=O)Cc2cc(S(=O)(=O)N3CCOCC3)ccc21	0	0	0	0	0	0
O=C(CSc1ncnc2c1oc1ccccc12)N1CCc2ccccc2C1	-	0	0	0	0	-
CN(C)C(=O)Cn1c(SCC(=O)N2CCCc3ccccc32)nc2ccccc21	0	0	0	0	0	0
COc1ccc(-n2c(/C=C(\C)O)nc(=O)c3c(C)cc(C)nc32)cc1	0	0	0	0	0	0
Cn1nnnc1SCC(=O)N1c2ccccc2Sc2ccc(Cl)cc21	0	75	0	0	0	0
O=C(C1CCC1)N1CCN(Cc2ccccc2)CC1	0	93	0	0	0	0
CC(=O)Nc1ccc(S(=O)(=O)N(C)CCOCc2ccccc2)cc1	0	55	0	2	0	0
CCOC(=O)c1[nH]c(C)c(C(=O)Nc2cc(OC)ccc2OC)c1C	0	0	0	2	0	0
Cc1nnc(SCCn2c(N(C)Cc3ccccc3)nc3c2c(=O)n(C)c(=O)n3C)s1	0	-	-	-	-	0
O=C(c1csc2c1CCCC2)N1CCN(c2ccccc2)CC1	0	0	0	2	0	0
COc1cccc(S(=O)(=O)Nc2ccc3sc(C)nc3c2)c1	0	100.3	0	0	94.9	0
COc1ccc(-c2nnc(SCC(=O)NC(C)c3ccccc3)o2)cc1 (configuration not stated)	0	59	0	0	0	0
CCN1C(=O)/C(=C2\SC(=S)N(CCCOC)C2=O)c2ccccc21	0	0	0	0	51.6	0
Cc1ccc(-c2nnc(Nc3ccc4c(c3)nc(C)n4C)c3ccccc23)cc1	0	0	0	0	0	0
SMILES	PLK1 inh	CYP2C19 inhib	CYP2C19 activ	CYP2C9 activ	CYP2C9 inhib	Plk1 PBD FP
CCOC(=O)c1cc(-c2ccc(C)cc2)n(CCC(=O)NCCCOC)c1C	0	93.0	0	0	100.0	0
CCSc1nc2c(c(=O)[nH]1)C(c1ccncc1)C(C(=O)OC)=C(C)N2 (configuration not stated)	0	76	0	0	52	0
CN(C)S(=O)(=O)c1ccc(C(=O)Nc2nnc(-c3ccc4c(c3)CCCC4)o2)cc1	0	0	0	0	0	0
COc1ccc(-c2ccc(C#N)c(SCC(=O)OCc3ccccc3)n2)cc1OC	0	0	0	0	91.8	0
CCC(C)(C)C1CCC(=NNC(=O)c2ccoc2C)CC1 (configuration not stated)	0	0	0	0	0	0
COc1cccc(/C=N\NC(=O)c2cc(OCC(F)(F)F)ccc2OCC(F)(F)F)c1	0	0	0	0	0	0
CC1(C)CC(=O)C2=C(C1)OC(N)=C(C#N)C2c1ccccc1 (configuration not stated)	0	73	0	0	0	0
